As usually defined, the inhibition is the drop in the measured response relative to a control, in per cent.

Data on 14 compounds can be found in PubChem BioAssay.

Active and inactive are the calls of the source.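 Rule for the calls, unless noted: active = inhibition above 20% together with a positive visual image hit; inconclusive = visual image hit but inhibition not above 20%; inactive = no visual image hit.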

Test [1] in a line: inhibitors of TNFa-induced NFkB p65 translocation, primary screen, imaging, HUVEC, MLSMR starter and 10KST1 sets (AID 438).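 For inhibition: signal is the nuclear over cytoplasmic p65 intensity ratio per well.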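 Note: compound added about 3h40 before a 20 min TNFalpha stimulation.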 The note with it: HUVEC TNFa-induced p65 nuclear translocation; cell count: measured here: nuclei count (cytotoxicity indicator), at 2.08 µM; inhibition: at 2 µM, stronger effect = higher value, 0% TNFa-plus-vehicle, 100% no-TNFa wells.
The nature of test [2]: inhibitors of mutant huntingtin aggregation, primary screen, imaging, exon1htt(103Q)mCFP cells, high-content imaging (AID 483;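 active = visual image review flags a hit and inhibition of aggregation exceeds 20%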;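 note: compound exposure lasted 3 days before fixation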;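 for nuclei count: percent of the per-plate median nuclei count of sample wells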). The note with it: exon1htt(103Q)mCFP cell line, aggregate imaging, at 2 µM; inhibition of aggregation: stronger effect = higher value; nuclei count: measured here: cell count, toxicity.
Test [3] in a line: inhibitors of E-selectin induction by TNFa, primary screen, imaging, HUVEC, immunofluorescence, MLSMR starter and 10KST1 sets (AID 487;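 active = visually confirmed hit in the image check and inhibition above 20%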;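 for inhibition: signal is fraction of cell area covered by stained E-selectin grains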;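 for nuclei count: 100% = median nuclei count of all wells on the same plate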). To be noted: HUVEC TNFalpha-induced E-selectin immunofluorescence imaging, at 2 µM; inhibition: stronger effect = higher value; nuclei count: measured here: cell number, toxicity.
Test [4] concerns the target Voltage-gated potassium channel subunit beta-2 (Rattus norvegicus) (UniProt P62483). Kind of test: KvBeta enzyme negative modulators, primary screen, biochemical, NADPH fluorescence (AID 622;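 active = fluorescence slope higher than the sample average by over 3 SD, cut at about -0.22 in these data, passing the limit was not always enough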;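 note: slope of raw intensity against log time taken from 70 to 1610 s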). The note with it: recombinant KvBeta, 4-cyanobenzaldehyde reduction, at 10 µM, stronger effect = higher value.
Test [5] shares this target. Kind of test: KvBeta positive modulators, primary screen, biochemical, NADPH fluorescence (AID 623;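 active = NADPH fluorescence slope more negative than the mean of all samples by about 3 SD, 99.7% confidence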;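 note: fluorescence intensity change per second fitted from 20 to 320 s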). To be noted: Recombinant KvBeta, NADPH fluorescence decrease slope, 10 min; at 10 µM; stronger effect = lower value.
For test [6], the target named is Alpha-2C adrenergic receptor (Homo sapiens) (UniProt P18825). The experiment in a line: modulators of alpha2C/GIRK thallium flux, primary screen, cell-based, HEK293 alpha2C/GIRK1/2 (AID 624;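 active = fluorescence slope after compound addition differing from the mean of all screened samples at 99.7% confidence, in either direction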;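 note: slope of fluorescence ratio to pre-addition baseline per second over 15 to 24 s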). The note with it: thallium flux BTC fluorescence, at 10 µM, actives lie on both sides.
The nature of test [7]: inhibitors of Sendai virus-induced IRF3 signaling, primary screen, TLR/RLR signaling modifier project, cell-based, Sendai virus stimulus, luciferase, 10K MLSCN set (AID 602276;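 active = inhibition at or above 50% at 10 µM; inactive = inhibition below 50%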;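 note: firefly luciferase from ISG56 promoter only with Renilla not read in this screen; 0% = Sendai virus plus DMSO and 100% = medium plus DMSO without virus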). The note with it: HEK293 RL24 IRF3 luciferase reporter, at 10 µM, stronger effect = higher value. A general note: A reporter such as luciferase makes a cellular process visible.
Test [8] can be described thus: inhibitors of poly I:C-induced TLR3 signaling, primary screen, cell-based, poly I:C stimulus, luciferase, 10K MLSCN set (AID 602277;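 active = inhibition of the reporter signal at or above 50%; inactive = inhibition below 50%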). The note with it: HEK293-TLR3 RL24 IRF3 luciferase reporter, at 10 µM, stronger effect = higher value.

Chain of Alpha-2C adrenergic receptor (Homo sapiens) (P18825 whole entry, looked up): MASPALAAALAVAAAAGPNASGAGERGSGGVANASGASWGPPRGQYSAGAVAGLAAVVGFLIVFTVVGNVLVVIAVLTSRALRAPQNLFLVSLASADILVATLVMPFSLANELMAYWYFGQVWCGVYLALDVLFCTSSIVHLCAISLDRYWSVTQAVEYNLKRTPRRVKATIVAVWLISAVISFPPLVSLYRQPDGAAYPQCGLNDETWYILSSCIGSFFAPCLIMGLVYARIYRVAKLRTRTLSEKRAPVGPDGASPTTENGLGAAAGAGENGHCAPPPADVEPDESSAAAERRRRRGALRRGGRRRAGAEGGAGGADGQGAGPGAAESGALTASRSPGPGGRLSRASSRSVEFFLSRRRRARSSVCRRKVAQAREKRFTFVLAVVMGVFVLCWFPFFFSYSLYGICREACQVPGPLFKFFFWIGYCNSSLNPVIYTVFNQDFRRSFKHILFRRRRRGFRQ
Chain of Voltage-gated potassium channel subunit beta-2 (Rattus norvegicus) (P62483 whole entry, looked up): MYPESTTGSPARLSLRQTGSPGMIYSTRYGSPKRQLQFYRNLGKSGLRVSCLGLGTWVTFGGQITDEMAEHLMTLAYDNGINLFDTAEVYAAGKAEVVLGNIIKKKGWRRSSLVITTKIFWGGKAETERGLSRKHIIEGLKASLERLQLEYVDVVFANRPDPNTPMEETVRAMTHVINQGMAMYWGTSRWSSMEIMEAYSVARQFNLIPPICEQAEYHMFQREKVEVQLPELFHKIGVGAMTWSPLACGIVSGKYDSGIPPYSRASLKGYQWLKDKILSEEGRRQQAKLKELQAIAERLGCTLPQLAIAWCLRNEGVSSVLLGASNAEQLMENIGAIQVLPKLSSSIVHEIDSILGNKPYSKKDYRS

For the compound `CSc1c(C#N)c(N)c(C#N)c2c1COC(C)(C)C2`, in test [1], the cell count came out at 723. The inhibition was -2.6% (inactive) in test [1], -34% (inactive) in test [3], 17.3% (inactive) in test [7] and 25.5% (inactive) in test [8]. For the same compound, in test [2], the inhibition of aggregation is -6.1% (inactive). The nuclei count is 83% in test [2] and 103% in test [3]. Moreover, in test [4], the fluorescence slope was -0.501 (inactive). In test [5], the NADPH fluorescence slope is -4.2e-05 (inactive). The slope in test [6] was 0.00561 (inactive).

Consider `Cc1nc2sc(C(c3cccc(F)c3)N3CCCCC3)c(O)n2n1` (centres undefined), for which the cell count in test [1] was determined as 223. Besides, the inhibition is -2.8% (inactive) in test [1], -5.7% (inactive) in test [3], 1.92% (inactive) in test [7] and 19.2% (inactive) in test [8]. In addition, in test [2], the inhibition of aggregation is -5.5% (inactive). Besides, the nuclei count worked out at 95.8% in test [2] and 120% in test [3]. The fluorescence slope in test [4] was -0.538 (inactive). The NADPH fluorescence slope in test [5] is 7.3e-06 (inactive). In test [6], the slope is 0.00555 (inactive).

In the case of `CCN(CC)C(=O)COC(=O)c1ccc(O)cc1`, the cell count in test [1] came to 440. In addition, the inhibition is 7.7% (inactive) in test [1], -5.4% (inactive) in test [3], -1.76% (inactive) in test [7] and -1.25% (inactive) in test [8]. Also, the inhibition of aggregation in test [2] is 9.9% (inactive). The nuclei count is 83.5% in test [2] and 99.1% in test [3]. For the same compound, the fluorescence slope in test [4] is -0.512 (inactive). Also, the NADPH fluorescence slope in test [5] was 2.3e-05 (inactive). For the same compound, the slope in test [6] is 0.00516 (inactive).

With `O=C(CN1C(=O)CC(c2ccco2)Sc2ccccc21)Nc1ccccc1F` (centres undefined), the cell count in test [1] came out at 551. Further, the inhibition in test [1] is -2.9% (inactive); in test [3] it was -28.3% (inactive); in test [7] it was 12.5% (inactive); in test [8], 15.3% (inactive). Further, in test [2], the inhibition of aggregation was -3.5% (inactive). For the same compound, the nuclei count in test [2] stood at 111%; in test [3] it was 110%. Also, the fluorescence slope in test [4] was -0.588 (inactive). For the same compound, the NADPH fluorescence slope in test [5] was 1.9e-05 (inactive). Moreover, the slope in test [6] is 0.00681 (inactive).

Regarding `COc1cccc(N(C(C)=O)c2nc(C)cc(C)c2C#N)c1`, the cell count in test [1] was found to be 278. Moreover, the inhibition in test [1] was 13.4% (inactive); in test [3], -47.7% (inactive); in test [7], 17.6% (inactive); in test [8], 28.7% (inactive). Further, the inhibition of aggregation in test [2] is -28.3% (inactive). Also, the results for the nuclei count in test [2] and in test [3] were 113% and 102%, respectively. In test [4], the fluorescence slope is -0.557 (inactive). Further, in test [5], the NADPH fluorescence slope is -1.8e-05 (inactive). Also, the slope in test [6] is 0.00529 (inactive).

In the case of `Cc1nc(CNS(=O)(=O)c2cccc(F)c2)cs1`, the cell count in test [1] is 307. Besides, the inhibition in test [1] is 5% (inactive); in test [3], -10.3% (inactive); in test [7], 7.13% (inactive); in test [8] it was 20.4% (inactive). Further, the inhibition of aggregation in test [2] was 14.1% (inactive). The nuclei count in test [2] was determined as 87.9%; in test [3] it was 92.4%. Also, the fluorescence slope in test [4] was -0.506 (inactive). In addition, the NADPH fluorescence slope in test [5] is -3.7e-05 (inactive). Further, in test [6], the slope was 0.00673 (inactive).

For `CN(CC(=O)NCCC1=CCCCC1)S(=O)(=O)c1ccc2c(c1)CCC(=O)N2`, the cell count in test [1] was determined as 603. Besides, the inhibition was 16.1% (inactive) in test [1], -110% (inactive) in test [3], -4.9% (inactive) in test [7] and 16.8% (inactive) in test [8]. Also, the inhibition of aggregation in test [2] is 19% (inactive). Further, the nuclei count in test [2] stood at 111%; in test [3], 141%. Also, in test [4], the fluorescence slope was -0.505 (inactive). The NADPH fluorescence slope in test [5] was 1.1e-05 (inactive). Moreover, in test [6], the slope is 0.00584 (inactive).

In the case of `Cc1cc(C(F)(F)F)nc(NCc2cccnc2)n1`, the cell count in test [1] amounted to 597. The inhibition was -31.3% (inactive) in test [1], -79.3% (inactive) in test [3], -7.81% (inactive) in test [7] and -18.3% (inactive) in test [8]. Further, the inhibition of aggregation in test [2] was -19.1% (inactive). Also, the nuclei count turned out to be 97.7% in test [2] and 120% in test [3]. Besides, the fluorescence slope in test [4] was -0.529 (inactive). Moreover, the NADPH fluorescence slope in test [5] was 1.9e-05 (inactive). For the same compound, in test [6], the slope is 0.00686 (inactive).

For the compound `CCCCSc1nc2c(cnn2-c2ccc(F)cc2)c(=O)[nH]1`, in test [1], the cell count came to 619. Moreover, the inhibition was -10.7% (inactive) in test [1], -19.6% (inactive) in test [3], 4.85% (inactive) in test [7] and 12.8% (inactive) in test [8]. Also, the inhibition of aggregation in test [2] was 13.9% (inactive). Moreover, the nuclei count in test [2] is 81.3%; in test [3], 122%. Besides, the fluorescence slope in test [4] is -0.458 (inactive). Also, the NADPH fluorescence slope in test [5] was -3.7e-05 (inactive). Besides, the slope in test [6] is 0.00558 (inactive).

In the case of `O=S(=O)(c1ccccc1)c1nc(-c2cccs2)oc1NCC1CCCO1` (centres undefined), in test [1], the cell count was 566. Further, the inhibition is -1.8% (inactive) in test [1], -17.9% (inactive) in test [3], -17.6% (inactive) in test [7] and -20.5% (inactive) in test [8]. In test [2], the inhibition of aggregation was 11.4% (inactive). The values for the nuclei count in test [2] and in test [3] were 108% and 104%, respectively. For the same compound, the fluorescence slope in test [4] was -0.538 (inactive). Also, the NADPH fluorescence slope in test [5] is 5.1e-06 (inactive). For the same compound, in test [6], the slope is 0.00406 (inactive).

Turning to `O=C(NC12CC3CC(CC(C3)C1)C2)N1CCN(C(=O)C2CCCO2)CC1` (centres undefined), the cell count in test [1] was 434. The inhibition in test [1] is -10.3% (inactive); in test [3] it was -186% (inactive); in test [7] it was 18% (inactive); in test [8], 11.1% (inactive). In addition, the inhibition of aggregation in test [2] was -18.6% (inactive). The values for the nuclei count in test [2] and in test [3] were 100% and 0.2%, respectively. In test [4], the fluorescence slope was -0.392 (inactive). Also, in test [5], the NADPH fluorescence slope was -7.1e-05 (inactive). Further, the slope in test [6] is 0.00603 (inactive).

As for `C=CCn1c(SCC(=O)C(C)(C)C)nnc1-c1ccccn1`, the cell count in test [1] was 583. For the same compound, the inhibition is -3.4% (inactive) in test [1], 9.2% (inactive) in test [3], 12.5% (inactive) in test [7] and 18.5% (inactive) in test [8]. The inhibition of aggregation in test [2] is 16.4% (inactive). For the same compound, the results for the nuclei count in test [2] and in test [3] were 83.3% and 90.9%, respectively. Besides, the fluorescence slope in test [4] was -0.291 (inactive). For the same compound, the NADPH fluorescence slope in test [5] was -5.6e-05 (inactive). Besides, in test [6], the slope was 0.00526 (inactive).

For the compound `COc1ccc(NC2c3ncccc3C(=O)N2Cc2ccccc2)c(OC)c1` (centres undefined), the cell count in test [1] amounted to 480. Also, the inhibition in test [1] was 1.6% (inactive); in test [3] it was -31.3% (inactive); in test [7], 7.6% (inactive); in test [8], 15.8% (inactive). For the same compound, the inhibition of aggregation in test [2] was -17% (inactive). Moreover, the nuclei count was found to be 116% in test [2] and 114% in test [3]. Also, the fluorescence slope in test [4] is -0.609 (inactive). Also, in test [5], the NADPH fluorescence slope is -9.3e-06 (inactive). In addition, in test [6], the slope is 0.00393 (inactive).

Turning to `CC(=O)NC(CCS(C)(=O)=O)C(=O)Nc1cccc(C)c1` (centres undefined), in test [1], the cell count turned out to be 600. The inhibition in test [1] is 8.7% (inactive); in test [3] it was 21.6% (inactive); in test [7] it was -14.8% (inactive); in test [8], -1.13% (inactive). Also, the inhibition of aggregation in test [2] was 2.5% (inactive). The nuclei count stood at 110% in test [2] and 95.7% in test [3]. Moreover, in test [4], the fluorescence slope is -0.579 (inactive). Also, in test [5], the NADPH fluorescence slope is 1.1e-05 (inactive). Also, the slope in test [6] was 0.00598 (inactive).
